# In PubChem BioAssay:
# Calls of active or inactive are those of the source.
# Legend:
# [1] = tested on: Plasmodium falciparum Sir2 (PF13_0152, Sir2A); assay: pfSir2 binders on small-molecule microarrays, primary screen, biochemical, small-molecule microarray, 635 nm fluorescence (AID 1098); settings: small-molecule microarray binding, fluorescence 635 nm; higher = more signal;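 note: score merges spot fluorescence intensity with its signal-to-noise ratio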
# [2] = small-molecule microarray binders of probe aDKK1, primary screen, biochemical, biotinylated probe, 635/667 nm fluorescence (AID 1099); settings: higher = more signal;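 note: score merges 667nm spot fluorescence with signal to noise across triplicate slides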
# [3] = small-molecule microarray binders of probe aCHRDL2, primary screen, biochemical, biotinylated probe, 635/667 nm fluorescence (AID 1100); settings: higher = more signal
# [4] = splicing luciferase reporter signal modulators, primary screen, spliceosome inhibition project, cell-based, HEK293, splice +/- reporter (AID 1101); settings: luminescence, 24 h, higher = more signal, called active from +8 up or from −8 down;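 note: HEK293 cells carrying a splicing-competent luciferase reporter gene; test concentration not given here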
# [5] = molecular target: Fibroblast growth factor 10 (Homo sapiens) (UniProt O15520); assay: FGF10 binders on small-molecule microarrays, primary screen, biochemical, small-molecule microarray, 635 nm fluorescence (AID 1102); settings: FGF10 binding, fluorescence 635 nm, higher = more signal
# Chain of Fibroblast growth factor 10 (Homo sapiens) (O15520 whole entry, looked up): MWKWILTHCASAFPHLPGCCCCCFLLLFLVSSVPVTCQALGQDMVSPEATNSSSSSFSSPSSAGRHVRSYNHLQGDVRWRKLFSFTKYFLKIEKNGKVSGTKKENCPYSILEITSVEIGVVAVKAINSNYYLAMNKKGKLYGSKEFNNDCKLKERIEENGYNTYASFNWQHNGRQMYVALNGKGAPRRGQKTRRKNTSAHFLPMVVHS
# [6] = tested on: glycogen synthase kinase-3 (GSK3A per assay name; protocol says GSK3B); assay: GSK3 binders on small-molecule microarrays, primary screen, biochemical, small-molecule microarray, 635 nm fluorescence, GSK3A (AID 1103); settings: small-molecule microarray binding, fluorescence 635 nm; higher = more signal; note: the record names both GSK3A and GSK3B
# [7] = molecular target: Epidermal growth factor receptor (Homo sapiens) (UniProt P00533); assay: EGFR binders on small-molecule microarrays, primary screen, biochemical, small-molecule microarray, 635 nm fluorescence (AID 1104); settings: EGFR binding, higher = more signal;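 note: score merges 667 nm emission intensity with spot signal to noise over triplicate slides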
# Chain of Epidermal growth factor receptor (Homo sapiens) (P00533 whole entry, looked up): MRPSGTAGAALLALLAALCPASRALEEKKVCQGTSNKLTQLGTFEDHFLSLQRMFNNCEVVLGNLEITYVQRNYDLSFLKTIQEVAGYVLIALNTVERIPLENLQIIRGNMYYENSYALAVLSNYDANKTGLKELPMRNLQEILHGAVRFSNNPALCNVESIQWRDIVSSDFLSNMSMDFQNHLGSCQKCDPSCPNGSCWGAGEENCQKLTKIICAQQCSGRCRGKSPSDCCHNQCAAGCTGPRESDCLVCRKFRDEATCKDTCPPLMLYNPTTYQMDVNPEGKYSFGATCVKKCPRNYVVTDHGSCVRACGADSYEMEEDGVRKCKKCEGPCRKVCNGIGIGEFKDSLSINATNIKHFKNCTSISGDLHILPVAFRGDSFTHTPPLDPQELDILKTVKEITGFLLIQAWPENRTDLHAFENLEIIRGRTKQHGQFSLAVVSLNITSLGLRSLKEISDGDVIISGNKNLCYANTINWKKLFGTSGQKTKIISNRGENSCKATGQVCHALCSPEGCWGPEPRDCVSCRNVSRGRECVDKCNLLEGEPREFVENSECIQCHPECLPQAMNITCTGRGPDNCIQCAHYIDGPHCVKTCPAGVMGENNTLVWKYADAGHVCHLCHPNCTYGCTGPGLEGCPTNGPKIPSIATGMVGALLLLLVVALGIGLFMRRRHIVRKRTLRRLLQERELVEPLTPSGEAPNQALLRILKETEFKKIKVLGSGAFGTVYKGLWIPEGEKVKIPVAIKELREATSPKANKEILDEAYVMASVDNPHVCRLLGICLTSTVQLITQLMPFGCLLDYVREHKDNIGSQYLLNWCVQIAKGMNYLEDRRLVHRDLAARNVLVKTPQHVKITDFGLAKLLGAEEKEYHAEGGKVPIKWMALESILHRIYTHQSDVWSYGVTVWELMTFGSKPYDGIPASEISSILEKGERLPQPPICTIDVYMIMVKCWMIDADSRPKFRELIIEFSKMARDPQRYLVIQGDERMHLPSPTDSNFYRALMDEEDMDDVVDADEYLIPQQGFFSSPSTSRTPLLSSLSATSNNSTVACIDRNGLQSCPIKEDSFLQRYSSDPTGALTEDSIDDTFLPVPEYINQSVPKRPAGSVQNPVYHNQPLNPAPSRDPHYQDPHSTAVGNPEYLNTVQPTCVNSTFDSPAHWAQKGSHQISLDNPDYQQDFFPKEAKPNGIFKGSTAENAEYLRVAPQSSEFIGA
# [8] = molecular target: Follistatin-related protein 3 (Homo sapiens) (UniProt O95633); assay: FSTL3 binders on small-molecule microarrays, primary screen, biochemical, small-molecule microarray, 635 nm fluorescence (AID 1105); settings: FSTL3 binding, higher = more signal;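 note: score merges emission near 667 nm and signal to noise per printed spot across three slides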
# Chain of Follistatin-related protein 3 (Homo sapiens) (O95633 whole entry, looked up): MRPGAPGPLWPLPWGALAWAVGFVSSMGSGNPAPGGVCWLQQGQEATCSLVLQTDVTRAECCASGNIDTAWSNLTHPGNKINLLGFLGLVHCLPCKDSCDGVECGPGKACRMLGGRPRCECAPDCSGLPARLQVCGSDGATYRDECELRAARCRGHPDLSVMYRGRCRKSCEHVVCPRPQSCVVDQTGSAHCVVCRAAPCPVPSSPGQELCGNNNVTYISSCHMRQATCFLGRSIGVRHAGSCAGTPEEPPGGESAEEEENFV
# [9] = molecular target: Dickkopf-related protein 1 (Homo sapiens) (UniProt O94907); assay: DKK1 binders on small-molecule microarrays, primary screen, biochemical, small-molecule microarray, 635 nm fluorescence scan (AID 1106); settings: DKK1 binding, higher = more signal;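 note: score merges emission near 667 nm with signal to noise over three replicate slides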
# Chain of Dickkopf-related protein 1 (Homo sapiens) (O94907 whole entry, looked up): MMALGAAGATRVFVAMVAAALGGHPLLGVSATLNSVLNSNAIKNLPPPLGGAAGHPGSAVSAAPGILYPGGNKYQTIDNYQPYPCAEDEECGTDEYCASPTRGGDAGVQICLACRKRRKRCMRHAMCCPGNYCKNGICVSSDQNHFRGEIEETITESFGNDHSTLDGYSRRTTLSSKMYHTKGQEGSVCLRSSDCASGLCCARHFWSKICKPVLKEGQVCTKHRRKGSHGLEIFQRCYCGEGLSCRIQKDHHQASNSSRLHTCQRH
# [10] = tested on: Inhibin beta A chain (activin A); assay: INHBA (activin A) binders on microarrays, primary screen, biochemical, small-molecule microarray, 635 nm fluorescence scan (AID 1107); settings: small-molecule microarray binding, higher = more signal;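 note: mouse activin A protein probed at 4.33 µg/mL on printed slides; score merges bound-protein fluorescence near 667 nm with spot signal-to-noise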
# [11] = tested on: Human papillomavirus type 1a protein E7 (residues 44-93); assay: HPV1a E7 fragment binders on microarrays, primary screen, biochemical, small-molecule microarray, residues 44-93, 635 nm fluorescence (AID 1108); settings: small-molecule microarray binding, fluorescence 635 nm; higher = more signal;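 note: E7 fragment applied at 1 µg/mL in TBST for 1 h at 4 C; score combines spot fluorescence with its signal to noise ratio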
# [12] = modulators of HCV replicon luciferase signal, primary screen, HCV replication inhibitor project, Huh7 cells, luciferase reporter (AID 1109); settings: 48 h, higher = more signal;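 note: huh7 hepatoma cells harbouring a luciferase neomycin HCV replicon reporter; luciferase luminescence as measure of HCV replicon replication; test concentration not given here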
# [13] = molecular target: Left-right determination factor 2 (Homo sapiens) (UniProt O00292); assay: LEFTY2 binders on small-molecule microarrays, primary screen, biochemical, small-molecule microarray, 635 nm fluorescence scan (AID 1110); settings: LEFTY2 binding, higher = more signal
# Chain of Left-right determination factor 2 (Homo sapiens) (O00292 whole entry, looked up): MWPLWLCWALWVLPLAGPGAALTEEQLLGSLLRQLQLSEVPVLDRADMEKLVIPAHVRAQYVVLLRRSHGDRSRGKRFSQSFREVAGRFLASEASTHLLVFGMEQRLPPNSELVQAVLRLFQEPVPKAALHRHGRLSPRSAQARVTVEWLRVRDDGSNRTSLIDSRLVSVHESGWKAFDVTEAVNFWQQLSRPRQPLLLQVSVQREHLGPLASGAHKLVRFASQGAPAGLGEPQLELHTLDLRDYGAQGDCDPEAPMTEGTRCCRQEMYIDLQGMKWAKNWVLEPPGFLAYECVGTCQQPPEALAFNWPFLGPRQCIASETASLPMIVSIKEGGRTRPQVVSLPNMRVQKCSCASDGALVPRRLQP
# [14] = molecular target: Calmodulin-1 (Homo sapiens) (UniProt P0DP23); assay: CALM1 binders on microarrays, EGTA buffer, profiling panel, biochemical, small-molecule microarray, Cy5-labelled CALM1 (AID 1111); settings: Cy5-CALM1 binding fluorescence, higher = more signal;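 note: labelled calmodulin applied in Tris saline Tween buffer holding calcium plus EGTA and DTT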
# [15] = molecular target: Calmodulin-1 (Homo sapiens) (UniProt P0DP23); assay: calcium-bound CALM1 binders on microarrays, profiling panel, artefact control for SMM control-protein annotation, biochemical, small-molecule microarray, Cy5-labelled CALM1, plus calcium (AID 1112); settings: Cy5-CALM1 binding fluorescence, higher = more signal;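 note: score merges spot fluorescence with signal to noise from triplicate slides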
# [16] = small-molecule microarray binders of probe aWnt5a, primary screen, biochemical, biotinylated probe, 635/667 nm fluorescence (AID 1113); settings: higher = more signal;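 note: score merges 667 nm fluorescence intensity with signal-to-noise per printed feature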
# [17] = small-molecule microarray binders of probe aShh, primary screen, biochemical, biotinylated probe, 635/667 nm fluorescence (AID 1114); settings: higher = more signal;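 note: probe is biotin-labelled aShh protein from a stem cell growth factor screen; measures binding of labelled protein to compounds printed on the slide; score merges feature fluorescence at 667 nm with signal-to-noise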
# [18] = small-molecule microarray binders of probe aNog, primary screen, biochemical, biotinylated probe, 635/667 nm fluorescence (AID 1115); settings: higher = more signal;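 note: probe is biotinylated aNog protein used at 0.15 µg/mL for 1 h at 4 C; z-score combines 667 nm fluorescence of each spot with its signal to noise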
# [19] = molecular target: Torsin-1A-interacting protein 1 (Homo sapiens) (UniProt Q5JTV8); assay: LAP1 binders from COS7 cell lysate, primary screen, small-molecule microarray, 635/667 nm fluorescence (AID 1116); settings: COS7-hLAP1 lysate binding, 635 nm fluorescence, higher = more signal
# Chain of Torsin-1A-interacting protein 1 (Homo sapiens) (Q5JTV8 whole entry, looked up): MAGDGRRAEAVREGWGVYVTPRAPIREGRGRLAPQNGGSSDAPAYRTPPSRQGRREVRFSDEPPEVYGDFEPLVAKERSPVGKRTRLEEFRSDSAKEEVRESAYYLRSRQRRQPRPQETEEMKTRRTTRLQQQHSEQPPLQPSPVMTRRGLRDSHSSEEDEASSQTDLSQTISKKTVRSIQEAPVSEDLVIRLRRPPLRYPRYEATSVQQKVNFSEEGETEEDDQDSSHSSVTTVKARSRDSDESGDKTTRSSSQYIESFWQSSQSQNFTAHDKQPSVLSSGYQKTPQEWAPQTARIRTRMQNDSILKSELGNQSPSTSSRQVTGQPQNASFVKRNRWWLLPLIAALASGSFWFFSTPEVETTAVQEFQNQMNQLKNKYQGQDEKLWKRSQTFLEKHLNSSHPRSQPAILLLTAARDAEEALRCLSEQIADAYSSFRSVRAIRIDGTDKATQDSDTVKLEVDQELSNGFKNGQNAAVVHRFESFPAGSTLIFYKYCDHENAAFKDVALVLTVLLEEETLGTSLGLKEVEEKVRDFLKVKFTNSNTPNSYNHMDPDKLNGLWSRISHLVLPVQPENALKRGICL
# [20] = molecular target: Alpha-bungarotoxin (Bungarus multicinctus) (UniProt P60615); assay: alpha-bungarotoxin binders on microarray, profiling panel, artefact control for SMM control protein annotation, biochemical, small-molecule microarray, Alexa647 label, 635/667 nm fluorescence (AID 1117); settings: alpha-BTX-A647 binding fluorescence, higher = more signal
# Chain of Alpha-bungarotoxin (Bungarus multicinctus) (P60615 whole entry, looked up): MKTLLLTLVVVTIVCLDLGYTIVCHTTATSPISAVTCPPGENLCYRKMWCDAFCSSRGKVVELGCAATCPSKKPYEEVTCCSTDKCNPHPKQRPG
Compound,composite z-score [1],composite z-score [2],composite z-score [3],z-score [4],composite z-score [5],composite z-score [6],composite z-score [7],composite z-score [8],composite z-score [9],composite z-score [10],composite z-score [11],z-score [12],composite z-score [13],composite z-score [14],composite z-score [15],composite z-score [16],composite z-score [17],composite z-score [18],composite z-score [19],composite z-score [20]
COCC(=C=CC[C@@H](O)c1ccccc1OCCO)C[C@@H](O)c1ccccn1,0.378,-0.0661,-0.0356,0.141 (inactive),0.457,0.207,-0.0982,0.322,0.0514,0.639,0.968,-0.979,0.289,-0.153,-0.514,-0.124,-0.0119,0.099,-0.246,0.34
CC1C=C(CCCO)C=C(C(=O)OCCS(C)(=O)=O)C(C(=O)OCCS(C)(=O)=O)=CN1Cc1cccc(OC(F)(F)F)c1 (stereo not given),1.11,0.111,0.297,1.01 (inactive),0.243,0.621,-0.235,0.113,-0.385,0.829,1.11,-1.82,-0.152,1.7,1.09,0.027,0.481,1.27,2.99,0.761
COc1ccc(C#Cc2ccc3c(c2)[C@]2(C(=O)N3)[C@H](C(N)=O)[C@H]3C(=O)O[C@H](c4ccccc4)[C@H](c4ccccc4)N3[C@@H]2c2ccc(O)cc2)cc1,0.818,0.153,0.411,10.5 (active),0.904,0.491,0.248,0.313,0.0346,-0.116,1.48,-2.51,0.422,0.539,0.686,-0.12,-0.0904,-0.215,1.09,1.05
C=C(COC)/C(=C/C[C@@H](OC(=O)c1ccncc1)c1cccc(OCCO)c1)c1cc(C(=O)OC)ccc1OC,0.756,-0.183,-0.471,-0.651 (inactive),1.62,1.2,0.29,0.902,0.167,0.997,0.755,-4.4,0.872,-0.134,-0.698,0.115,0.0048,-0.483,0.567,0.243
Cc1ccc(S[C@]2(C(=O)O)CC(=O)N(Cc3ccccc3C(F)(F)F)[C@@H]2c2ccc(CO)cc2)cc1,-0.809,-0.0885,1.08,0.0922 (inactive),-0.628,-0.926,-1.01,-0.894,-1.03,1,0.973,0.0788,-0.587,-0.317,0.228,-0.176,-0.138,-0.321,0.914,-0.115
C=C[C@H](C)[C@H](OC(=O)Nc1ccc(SC)cc1)c1ccc(O)c2ccccc12,0.454,-0.579,-0.121,-2.12 (inactive),0.0716,-0.266,-0.0236,0.284,0.159,0.289,-1.97,-0.766,-0.256,-0.413,0.273,-0.325,0.0952,-0.383,-0.0193,-0.385
COCCOC(=O)N1C(=O)[C@@]2(c3cc(C#CCCO)ccc31)[C@H](C(=O)N1CCc3cc(OC)c(OC)cc3C1)[C@H]1C(=O)O[C@H](c3ccccc3)[C@H](c3ccccc3)N1[C@@H]2c1ccc(OCCO)cc1,1.19,0.125,-0.199,-0.575 (inactive),1.37,1.2,0.846,1.4,0.609,0.0945,1.32,-1.32,0.887,0.842,0.224,-0.0731,-0.304,0.299,0.868,0.826
NC(=O)NCC#Cc1ccc2c(c1)[C@]1(C(=O)N2)[C@H](c2ccc(OCCO)cc2)N2[C@H](c3ccccc3)[C@H](c3ccccc3)OC(=O)[C@H]2[C@@H]1C(=O)N1CCCCCCC1,1.72,2.51,1.17,0.238 (inactive),1.5,1.27,1.71,1.64,2.25,1.5,1.46,-1.02,1.73,2.77,1.2,1.38,0.565,3.11,4.35,1.77
C#CCOC(=O)N[C@H](C=CCCCC)c1ccccc1,-0.257,0.326,0.942,-0.341 (inactive),0.605,0.35,0.241,-0.484,-0.352,0.983,-0.0543,-0.498,-0.0624,0.44,0.368,-0.0888,0.413,1.52,1.51,-0.194
COC(=O)[C@@]1(Cc2ccccc2)[C@H]2c3cc(C(=O)N4CCCC4)n(Cc4ccccc4)c3C[C@H]2CN1C(=O)c1ccccc1,1.1,0.854,0.94,-2.8 (inactive),1.12,0.882,0.0075,0.96,-0.197,0.675,1.45,-2.45,-0.347,1.42,0.168,0.0362,0.356,1.48,0.55,0.401
CN(C)C(=O)[C@@]1(CCC(=O)OC(C)(C)C)N=C(c2ccc(OCCCO)cc2)O[C@H]1c1ccccc1N=[N+]=[N-],1.33,0.813,0.837,0.101 (inactive),1.46,0.253,0.334,1.4,0.648,0.707,1.54,1.58,0.494,1.61,0.727,0.0839,0.246,0.948,2.15,2.63
